Laboratory results reported in the supplement of paper PMC10849652.
Targets with a hit are over-represented here; the source holds about 7,900 in all. About 0.6% of all pairs of compound and target were hits. Values without a mark were called inactive.

Tests used:
Test in all cases: log2 fold change, soluble protein after heating vs DMSO (PISA); higher = thermal stabilisation; K562 cells, 10 uM, 30 min; active = over 0.2 and 3.5 SD of the protein, either way, in both replicates (recomputed)
[1] = compound: CC[C@@H]1C(=O)N(C)c2cnc(Nc3ccc(C(=O)NC4CCN(C)CC4)cc3OC)nc2N1C1CCCC1
Method in brief: (§1)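 K562 cells at 2×10^6 cells/mL were exposed to 10 μM compound for 30 min, then aliquots were heated for 3 min across 48°C-58°C, pooled, and extracted in PBS containing 0.5% NP-40 at 4°C. The supernatant after 21,000xg for 90 min was taken as soluble protein and measured by TMTpro 16plex LC-MS/MS with channel sums equalised. Thermal stability is reported relative to control samples, with values from duplicates. Fold changes are given on a log2 scale.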

volasertib = compound: CC[C@@H]1C(=O)N(C)c2cnc(Nc3ccc(C(=O)N[C@H]4CC[C@H](N5CCN(CC6CC6)CC5)CC4)cc3OC)nc2N1C(C)C [volasertib]
Method in brief: as §1

[2] = compound: CC[C@H](C)N1C=C(C2=C(C=C(C=C21)C3=CN=C(C=C3)N4CCNCC4)C(=O)NCC5=C(C=C(NC5=O)C)C)C
Method in brief: as §1

epoxomicin = compound: CC[C@H](C)[C@@H](C(=O)N[C@@H]([C@@H](C)O)C(=O)N[C@@H](CC(C)C)C(=O)[C@]1(CO1)C)NC(=O)[C@H]([C@@H](C)CC)N(C)C(=O)C [epoxomicin]
Method in brief: as §1

[3] = compound: CCn1c(C(=O)N(C2CC2)C2CC2)cc2c3c(ncn3C)c(Nc3cc(C)n(C)n3)nc21
Method in brief: as §1

[4] = compound: CCn1cc(-c2ccnc3[nH]c(-c4cccc(CN(C)C)c4)cc23)c(-c2ccc(NC(=O)N(C)C)cc2)n1
Method in brief: as §1

[5] = compound: CN(C)CC(=O)Nc1ccc2[nH]c(=O)c3ccccc3c2c1
Method in brief: as §1

rosiglitazone = compound: CN(CCOC1=CC=C(C=C1)C[C@H]2C(=O)NC(=O)S2)C3=CC=CC=N3 (racemic) [rosiglitazone]
Method in brief: as §1

[6] = compound: CN1C2=C(C3=C1C(=O)N(N=C3)CC4=CC(=CC=C4)N)SC(=C2)S(=O)C
Method in brief: as §1

[7] = compound: CN1CCC(CNc2ccc3ncc(-c4cccc(OC(F)(F)F)c4)n3n2)CC1
Method in brief: as §1

saracatinib = compound: CN1CCN(CCOc2cc(OC3CCOCC3)c3c(Nc4c(Cl)ccc5c4OCO5)ncnc3c2)CC1 [saracatinib]
Method in brief: as §1

sotrastaurin = compound: CN1CCN(c2nc(C3=C(c4c[nH]c5ccccc45)C(=O)NC3=O)c3ccccc3n2)CC1 [sotrastaurin]
Method in brief: as §1

alvocidib = compound: CN1CC[C@H](c2c(O)cc(O)c3c(=O)cc(-c4ccccc4Cl)oc23)[C@H](O)C1 [alvocidib]
Method in brief: as §1

Tubastatin A = compound: CN1CCc2c(c3ccccc3n2Cc2ccc(C(=O)NO)cc2)C1 [Tubastatin A]
Method in brief: as §1

[8] = compound: CNC(=O)C1=CC=CC=C1NC2=NC(=NC=C2Cl)NC3=C(C=C(C=C3)N4CCOCC4)OC
Method in brief: as §1

defactinib = compound: CNC(=O)c1ccc(Nc2ncc(C(F)(F)F)c(NCc3nccnc3N(C)S(C)(=O)=O)n2)cc1 [defactinib]
Method in brief: as §1

rucaparib = compound: CNCc1ccc(-c2[nH]c3cc(F)cc4c3c2CCNC4=O)cc1 [rucaparib]
Method in brief: as §1

[9] = compound: CNc1nc(-c2ccc3c(N)n[nH]c3c2)cc(N2C[C@@H](C(=O)NC3CCCCC3)CC[C@H]2C)n1
Method in brief: as §1

encorafenib = compound: COC(=O)N[C@@H](C)CNc1nccc(-c2cn(C(C)C)nc2-c2cc(Cl)cc(NS(C)(=O)=O)c2F)n1 [encorafenib]
Method in brief: as §1

[10] = compound: COC(=O)[C@H](CCSC)NC(=O)C1=C(C=C(C=C1)NC[C@H](CS)N)C2=CC=CC=C2
Method in brief: as §1

UniProt Q14181, sequence (Q14181 whole entry, looked up): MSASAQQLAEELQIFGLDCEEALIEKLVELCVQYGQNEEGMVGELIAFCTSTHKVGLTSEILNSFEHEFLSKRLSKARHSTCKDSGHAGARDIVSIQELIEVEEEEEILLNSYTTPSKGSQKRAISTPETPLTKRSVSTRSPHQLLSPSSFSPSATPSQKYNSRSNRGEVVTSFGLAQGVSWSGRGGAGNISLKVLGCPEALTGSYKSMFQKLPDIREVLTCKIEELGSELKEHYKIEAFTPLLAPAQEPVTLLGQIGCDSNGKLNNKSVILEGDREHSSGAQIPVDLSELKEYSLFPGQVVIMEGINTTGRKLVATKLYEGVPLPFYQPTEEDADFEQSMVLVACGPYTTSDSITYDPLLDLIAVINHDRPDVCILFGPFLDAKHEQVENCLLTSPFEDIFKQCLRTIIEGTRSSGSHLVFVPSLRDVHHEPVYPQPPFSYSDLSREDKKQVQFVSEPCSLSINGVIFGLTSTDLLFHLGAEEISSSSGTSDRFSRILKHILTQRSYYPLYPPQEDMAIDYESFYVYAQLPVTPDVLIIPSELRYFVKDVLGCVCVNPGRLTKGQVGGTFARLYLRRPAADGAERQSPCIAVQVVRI
UniProt P42338, sequence (P42338 whole entry, looked up): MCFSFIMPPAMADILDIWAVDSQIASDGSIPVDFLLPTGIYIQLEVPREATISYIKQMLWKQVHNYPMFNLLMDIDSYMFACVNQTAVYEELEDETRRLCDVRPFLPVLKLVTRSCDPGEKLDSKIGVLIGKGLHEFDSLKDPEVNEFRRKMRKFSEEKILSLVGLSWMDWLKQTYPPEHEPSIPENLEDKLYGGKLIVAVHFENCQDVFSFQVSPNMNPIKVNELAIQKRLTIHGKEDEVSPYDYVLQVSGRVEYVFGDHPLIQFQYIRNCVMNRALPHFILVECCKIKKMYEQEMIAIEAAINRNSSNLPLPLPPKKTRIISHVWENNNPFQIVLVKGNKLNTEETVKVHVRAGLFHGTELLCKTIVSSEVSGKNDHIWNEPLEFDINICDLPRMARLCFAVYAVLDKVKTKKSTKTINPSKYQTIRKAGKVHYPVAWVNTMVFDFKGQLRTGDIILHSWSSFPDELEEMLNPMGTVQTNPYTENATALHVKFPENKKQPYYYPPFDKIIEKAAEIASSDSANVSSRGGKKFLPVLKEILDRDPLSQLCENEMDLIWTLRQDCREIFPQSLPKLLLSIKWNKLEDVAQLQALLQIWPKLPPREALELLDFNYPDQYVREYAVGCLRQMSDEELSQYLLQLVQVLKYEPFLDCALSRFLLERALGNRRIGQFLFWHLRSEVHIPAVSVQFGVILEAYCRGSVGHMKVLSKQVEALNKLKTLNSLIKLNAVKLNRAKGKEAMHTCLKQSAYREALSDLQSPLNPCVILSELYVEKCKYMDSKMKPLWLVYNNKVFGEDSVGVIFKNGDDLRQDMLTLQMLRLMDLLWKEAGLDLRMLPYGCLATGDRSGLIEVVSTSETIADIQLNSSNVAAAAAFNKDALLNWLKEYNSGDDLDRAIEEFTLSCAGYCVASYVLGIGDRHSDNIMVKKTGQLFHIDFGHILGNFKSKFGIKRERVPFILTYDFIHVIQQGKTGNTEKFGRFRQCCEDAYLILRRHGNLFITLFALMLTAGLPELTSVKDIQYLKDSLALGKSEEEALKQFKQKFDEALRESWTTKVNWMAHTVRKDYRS
UniProt Q08752, sequence (Q08752 whole entry, looked up): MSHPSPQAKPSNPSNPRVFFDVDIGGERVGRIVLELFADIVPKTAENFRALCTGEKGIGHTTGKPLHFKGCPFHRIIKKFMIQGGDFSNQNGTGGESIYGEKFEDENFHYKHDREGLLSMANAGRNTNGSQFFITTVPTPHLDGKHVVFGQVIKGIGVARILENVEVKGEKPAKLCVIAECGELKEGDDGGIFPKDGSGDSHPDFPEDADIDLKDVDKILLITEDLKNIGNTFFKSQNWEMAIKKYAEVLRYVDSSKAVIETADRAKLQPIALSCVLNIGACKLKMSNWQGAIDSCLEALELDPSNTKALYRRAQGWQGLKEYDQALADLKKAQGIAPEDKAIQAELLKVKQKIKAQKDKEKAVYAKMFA
UniProt Q86TP1, sequence (Q86TP1 whole entry, looked up): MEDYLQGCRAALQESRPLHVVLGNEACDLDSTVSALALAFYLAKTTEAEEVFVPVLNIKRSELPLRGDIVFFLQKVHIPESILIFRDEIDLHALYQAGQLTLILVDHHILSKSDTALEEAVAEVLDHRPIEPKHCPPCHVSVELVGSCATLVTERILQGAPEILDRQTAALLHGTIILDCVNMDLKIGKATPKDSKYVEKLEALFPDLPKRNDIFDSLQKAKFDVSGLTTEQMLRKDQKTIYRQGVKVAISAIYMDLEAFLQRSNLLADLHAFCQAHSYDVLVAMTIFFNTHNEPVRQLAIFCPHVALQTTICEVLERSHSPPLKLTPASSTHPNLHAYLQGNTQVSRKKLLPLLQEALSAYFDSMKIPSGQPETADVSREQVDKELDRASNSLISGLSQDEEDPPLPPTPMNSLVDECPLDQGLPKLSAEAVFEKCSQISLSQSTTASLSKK
UniProt Q9Y3C6, sequence (Q9Y3C6 whole entry, looked up): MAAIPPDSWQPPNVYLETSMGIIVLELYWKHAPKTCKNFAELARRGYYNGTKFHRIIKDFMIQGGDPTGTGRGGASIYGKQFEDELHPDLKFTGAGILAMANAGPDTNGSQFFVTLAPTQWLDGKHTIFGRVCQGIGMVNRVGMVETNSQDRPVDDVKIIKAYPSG
UniProt Q8TBX8, sequence (Q8TBX8 whole entry, looked up): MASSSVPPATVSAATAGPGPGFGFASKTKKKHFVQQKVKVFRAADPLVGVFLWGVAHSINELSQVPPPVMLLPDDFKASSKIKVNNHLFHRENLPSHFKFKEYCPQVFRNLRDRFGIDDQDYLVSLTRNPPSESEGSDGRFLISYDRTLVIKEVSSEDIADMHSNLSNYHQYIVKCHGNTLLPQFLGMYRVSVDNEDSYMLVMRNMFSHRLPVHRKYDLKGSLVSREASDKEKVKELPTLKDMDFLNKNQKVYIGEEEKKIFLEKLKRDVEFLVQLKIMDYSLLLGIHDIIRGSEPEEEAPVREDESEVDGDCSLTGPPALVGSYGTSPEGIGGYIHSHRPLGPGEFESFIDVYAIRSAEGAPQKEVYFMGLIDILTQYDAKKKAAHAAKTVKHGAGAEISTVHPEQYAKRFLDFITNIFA
UniProt P62136, sequence (P62136 whole entry, looked up): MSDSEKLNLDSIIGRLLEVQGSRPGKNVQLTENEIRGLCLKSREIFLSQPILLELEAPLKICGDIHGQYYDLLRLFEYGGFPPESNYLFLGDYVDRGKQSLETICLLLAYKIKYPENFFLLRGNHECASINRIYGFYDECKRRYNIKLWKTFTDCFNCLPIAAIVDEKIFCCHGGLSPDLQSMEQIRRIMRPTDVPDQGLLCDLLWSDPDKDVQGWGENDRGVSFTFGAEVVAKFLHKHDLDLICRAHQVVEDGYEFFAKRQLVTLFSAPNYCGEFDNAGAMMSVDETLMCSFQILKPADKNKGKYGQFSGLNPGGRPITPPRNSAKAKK
UniProt P31321, sequence (P31321 whole entry, looked up): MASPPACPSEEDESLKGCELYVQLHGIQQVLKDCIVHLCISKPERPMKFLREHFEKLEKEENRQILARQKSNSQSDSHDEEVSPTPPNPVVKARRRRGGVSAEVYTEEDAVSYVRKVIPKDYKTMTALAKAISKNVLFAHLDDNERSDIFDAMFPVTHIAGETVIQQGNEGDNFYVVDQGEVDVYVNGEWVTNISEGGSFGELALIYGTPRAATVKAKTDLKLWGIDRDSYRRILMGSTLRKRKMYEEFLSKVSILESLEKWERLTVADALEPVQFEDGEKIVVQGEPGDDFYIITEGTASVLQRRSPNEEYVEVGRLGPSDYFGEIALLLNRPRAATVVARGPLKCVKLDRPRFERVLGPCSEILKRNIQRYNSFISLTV
UniProt O00628, sequence (O00628 whole entry, looked up): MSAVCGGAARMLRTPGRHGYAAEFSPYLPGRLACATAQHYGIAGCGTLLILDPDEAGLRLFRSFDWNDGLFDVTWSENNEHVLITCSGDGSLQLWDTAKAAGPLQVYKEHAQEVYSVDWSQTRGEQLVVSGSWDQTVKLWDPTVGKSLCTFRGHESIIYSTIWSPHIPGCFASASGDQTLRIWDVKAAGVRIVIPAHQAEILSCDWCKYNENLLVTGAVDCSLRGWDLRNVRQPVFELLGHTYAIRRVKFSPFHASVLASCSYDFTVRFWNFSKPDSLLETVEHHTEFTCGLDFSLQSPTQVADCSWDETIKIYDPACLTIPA
UniProt P49585, sequence (P49585 whole entry, looked up): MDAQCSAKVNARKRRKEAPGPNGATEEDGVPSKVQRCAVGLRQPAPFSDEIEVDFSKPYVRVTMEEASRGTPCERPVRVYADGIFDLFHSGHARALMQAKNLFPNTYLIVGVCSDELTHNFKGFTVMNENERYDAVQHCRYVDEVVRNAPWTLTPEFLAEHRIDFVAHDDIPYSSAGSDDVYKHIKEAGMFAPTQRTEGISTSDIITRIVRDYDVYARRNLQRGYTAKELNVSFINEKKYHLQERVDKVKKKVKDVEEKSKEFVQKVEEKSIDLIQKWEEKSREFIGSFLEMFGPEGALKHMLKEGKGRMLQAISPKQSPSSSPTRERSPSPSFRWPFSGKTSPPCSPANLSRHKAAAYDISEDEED
UniProt Q9BRX2, sequence (Q9BRX2 whole entry, looked up): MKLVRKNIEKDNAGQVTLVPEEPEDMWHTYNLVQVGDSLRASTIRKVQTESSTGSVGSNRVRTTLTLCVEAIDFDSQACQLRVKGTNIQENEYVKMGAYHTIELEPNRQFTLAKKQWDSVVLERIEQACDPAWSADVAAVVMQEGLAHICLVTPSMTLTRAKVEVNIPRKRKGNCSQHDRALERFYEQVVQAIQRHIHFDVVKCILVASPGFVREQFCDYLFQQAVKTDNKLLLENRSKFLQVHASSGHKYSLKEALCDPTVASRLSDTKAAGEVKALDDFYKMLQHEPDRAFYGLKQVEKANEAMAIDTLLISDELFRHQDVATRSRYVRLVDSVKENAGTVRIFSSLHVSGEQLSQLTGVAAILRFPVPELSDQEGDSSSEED

| Target | log2 fold change [1] | log2 fold change (volasertib) | log2 fold change [2] | log2 fold change (epoxomicin) | log2 fold change [3] | log2 fold change [4] | log2 fold change [5] | log2 fold change (rosiglitazone) | log2 fold change [6] | log2 fold change [7] | log2 fold change (saracatinib) | log2 fold change (sotrastaurin) | log2 fold change (alvocidib) | log2 fold change (Tubastatin A) | log2 fold change [8] | log2 fold change (defactinib) | log2 fold change (rucaparib) | log2 fold change [9] | log2 fold change (encorafenib) | log2 fold change [10] |
| --- | --- | --- | --- | --- | --- | --- | --- | --- | --- | --- | --- | --- | --- | --- | --- | --- | --- | --- | --- | --- |
| POLA2 (UniProt Q14181) | -0.114 | -0.328 (active) | 0.051 | 0.022 | -0.008 | -0.109 | 0.1 | 0.061 | -0.057 | -0.22 | 0.035 | -0.055 | -0.15 | 0.051 | 0.096 | -0.254 | -0.125 | 0.039 | 0.06 | -0.038 |
| PIP4K2C (UniProt Q8TBX8) | 1.12 (active) | 1.19 (active) | -0.096 | -0.022 | 0.001 | 0.05 | -0.016 | 0.046 | 0.699 | 0.384 | -0.049 | -0.035 | 0.54 | 0.133 | 0.371 | 0.527 | 0.011 | -0.042 | 0.051 | -0.113 |
| PEX7 (UniProt O00628) | 0.038 | 0.005 | -0.027 | 0.075 | -0.044 | -0.01 | 0.091 | -0.045 | -0.067 | 0.023 | 0.045 | 0.06 | -0.023 | 0.061 | 0.005 | -0.005 | -0.047 | 0.03 | -0.023 | -0.039 |
| PRUNE1 (UniProt Q86TP1) | -0.083 | -0.417 (active) | 0.067 | 0.012 | -0.035 | -0.024 | -0.018 | 0.04 | -0.079 | -0.089 | -0.071 | -0.045 | -0.053 | 0.017 | 0.007 | -0.05 | 0.027 | 0.033 | 0.006 | 0.005 |
| PPP1CA (UniProt P62136) | -0.014 | -0.061 | 0.003 | 0.02 | 0.011 | -0.041 | -0.033 | 0.015 | -0.077 | 0.011 | 0.036 | -0.03 | -0.027 | -0.024 | -0.009 | -0.033 | -0.008 | -0.028 | -0.009 | 0.018 |
| PSME4 (UniProt Q14997) | 0.076 | 0.038 | 0.04 | 0.35 (active) | -0.014 | -0.069 | 0.02 | 0.053 | 0.001 | -0.137 | -0.006 | -0.035 | -0.051 | 0.025 | -0.027 | 0.037 | -0.023 | 0.067 | 0.066 | -0.029 |
| PLBD2 (UniProt Q8NHP8) | -0.188 | -0.222 (active) | -0.034 | -0.015 | 0.024 | 0.029 | 0.008 | 0.009 | -0.029 | -0.21 | 0.033 | 0.031 | 0.006 | 0.01 | 0.029 | -0.025 | -0.115 | -0.008 | 0.005 | 0.038 |
| PELO (UniProt Q9BRX2) | -0.017 | -0.387 | 0.09 | -0.058 | -0.068 | 0.007 | -0.017 | 0.085 | 0.138 | -0.312 | -0.079 | -0.218 | -0.066 | 0.121 | -0.122 | -0.058 | 0.299 | 0.148 | 0.137 | 0.061 |
| PIK3CB (UniProt P42338) | 0.017 | -0.224 (active) | 0.082 | 0.033 | -0.01 | -0.071 | 0.008 | 0.078 | 0.003 | 0.175 | -0.019 | 0.01 | -0.026 | 0.001 | -0.011 | -0.04 | 0.014 | 0.042 | -0.015 | -0.003 |
| PPIL1 (UniProt Q9Y3C6) | 0.014 | -0.051 | 0.01 | -0.024 | -0.042 | 0.02 | -0.014 | 0.035 | 0.049 | 0.018 | -0.007 | -0.088 | 0.096 | -0.016 | 0.042 | 0.09 | 0.056 | -0.062 | 0.052 | -0.042 |
| PPID (UniProt Q08752) | -0.076 | -0.366 (active) | 0.132 | 0.026 | -0.046 | -0.058 | 0.087 | 0.062 | -0.015 | -0.173 | -0.137 | -0.178 | -0.069 | 0.051 | 0.044 | -0.101 | 0.135 | 0.042 | 0.142 | -0.052 |
| PUF60 (UniProt Q9UHX1) | -0.078 | -0.304 (active) | 0.033 | 0.028 | -0.045 | -0.032 | 0.007 | 0.022 | -0.031 | 0.051 | 0 | -0.035 | -0.138 | 0.048 | -0.197 | -0.173 | -0.003 | -0.007 | 0.049 | -0.012 |
| PTMA (UniProt P06454) | -0.167 | 0.112 | -0.064 | 0.2 | 0.017 | -0.009 | -0.01 | -0.032 | -0.027 | -0.052 | 0.016 | -0.026 | -0.034 | 0.098 | -0.07 | -0.108 | 0.02 | 0.01 | -0.05 | -0.059 |
| PRKAR1B (UniProt P31321) | 0.024 | -0.054 | -0.067 | -0.063 | 0.119 | 0.12 | -0.001 | 0.042 | 0.127 | 0.43 (active) | -0.137 | -0.02 | 0.128 | 0.035 | 0.247 | 0.117 | 0.029 | 0.047 | 0.056 | -0.067 |
| PCYT1A (UniProt P49585) | -0.219 | -0.332 (active) | 0.042 | 0.028 | -0.029 | -0.019 | 0.017 | 0.008 | -0.022 | -0.111 | -0.014 | -0.105 | -0.254 | 0.013 | 0.032 | -0.186 | -0.127 | -0.097 | -0.001 | -0.02 |
| POTEI (UniProt P0CG38) | -0.009 | -0.009 | -0.043 | -0.039 | -0.026 | 0.009 | -0.006 | -0.028 | -0.06 | 0.035 | 0.108 | 0.066 | -0.038 | -0.012 | -0.02 | -0.026 | -0.049 | -0.014 | -0.007 | -0.016 |
